Most compounds without a hit are left out; they make up all but 10% or so of the library.
JMJD2A Tudor inh: qHTS Assay for Inhibitors of JMJD2A-Tudor Domain. Lysine-specific demethylase 4A (Homo sapiens), O75164. AlphaScreen JMJD2A-Tudor / H3K4me3 peptide binding. Potency, µM (highest dose often 114 µM), actives largely listed as inhibitors. 390,000 compounds, 4.4% hits. AID 504339, 2011; note: nearly all actives have a fitted effect of over 50% in size
CtBP-E1A blk: qHTS Assay for Inhibitors of the CtBP/E1A Interaction; 340,000 compounds, 0.49% hits; AlphaScreen GST-E1A/His-CtBP binding, 1536-well; active compounds read low; CtBP / adenovirus E1A interaction (AlphaScreen); activity change, % (no concentration beside the values); in the data active = activity change below about -65%; inconclusive = mostly about -30% to -63%
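In 5 uL wells, 23 nL compound meets equimolar GST-E1A and His-CtBP (5X stock 125 nM each) for 2 h, 37 °C. Beads (5X, 50 ug/mL) then 1 h, 37 °C, dark.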
G9a block: qHTS Assay for Inhibitors of Histone Lysine Methyltransferase G9a | G9a H3K9 monomethylation, AlphaScreen, 2 h | 350,000 compounds, 8.8% hits | Potency, µM (highest dose often 102 µM), actives largely listed as inhibitors | Histone-lysine N-methyltransferase EHMT2 (Homo sapiens), Q96KQ7; note: nearly all actives have a fitted effect of over 75% in size
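Methyltransferase reactions run at room temperature for 2 h (20 nM enzyme, 500 nM biotin-H3K9 peptide, 20 uM SAM) after a 15 min compound preincubation; product detected by AlphaScreen beads and anti-H3K9me1 antibody.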
HP1b binding inh: HTS for Inhibitors of HP1-beta Chromodomain Interactions with Methylated Histone Tails | AID 540317, 2011 | AlphaScreen HP1-beta / biotin-H3K9me3 peptide binding | 390,000 compounds, 0.56% hits | Potency, µM (doses to about 114 µM), actives largely listed as inhibitors; note: nearly all actives have a fitted effect of over 70% in size
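HP1-beta protein (50 nM final) preincubated 30 min at room temperature with biotinylated H3(1-18)K9me3 peptide (50 nM) in PBS pH 7.4, 0.01% Tween-20, then compound added for 30 min. AlphaScreen streptavidin donor/nickel chelate acceptor beads (10 ug/mL final), 30 min dark, luminescence read.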
Six1-Eya2 blk: qHTS Assay for Inhibitors of the Six1/Eya2 Interaction; 360,000 compounds, 0.56% hits; activity change, % (test concentration not listed); Homeobox protein SIX1 (Homo sapiens) + Protein phosphatase EYA2 (Homo sapiens), …; AID 651725, 2012; AlphaScreen GST-Six1/His-Eya2 binding, biochemical; active compounds read low; in the data active = activity change below about -65%; inconclusive = mostly about -30% to -63%
Target sequence (O00167 whole entry, looked up): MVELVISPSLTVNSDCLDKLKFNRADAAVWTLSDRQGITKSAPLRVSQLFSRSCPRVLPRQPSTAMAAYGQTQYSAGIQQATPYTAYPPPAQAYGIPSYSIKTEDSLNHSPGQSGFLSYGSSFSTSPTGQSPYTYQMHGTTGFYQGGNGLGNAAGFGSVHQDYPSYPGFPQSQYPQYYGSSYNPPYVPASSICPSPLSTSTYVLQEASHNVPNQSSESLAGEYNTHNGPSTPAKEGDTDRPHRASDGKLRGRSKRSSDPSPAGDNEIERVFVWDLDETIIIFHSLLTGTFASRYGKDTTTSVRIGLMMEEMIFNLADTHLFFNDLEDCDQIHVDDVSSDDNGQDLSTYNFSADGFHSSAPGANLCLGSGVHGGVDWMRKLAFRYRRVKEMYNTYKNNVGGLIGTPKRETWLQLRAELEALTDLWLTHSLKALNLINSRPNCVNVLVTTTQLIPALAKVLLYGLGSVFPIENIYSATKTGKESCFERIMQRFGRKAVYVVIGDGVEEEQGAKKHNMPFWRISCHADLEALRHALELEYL
Target sequence (Q15475 whole entry, looked up): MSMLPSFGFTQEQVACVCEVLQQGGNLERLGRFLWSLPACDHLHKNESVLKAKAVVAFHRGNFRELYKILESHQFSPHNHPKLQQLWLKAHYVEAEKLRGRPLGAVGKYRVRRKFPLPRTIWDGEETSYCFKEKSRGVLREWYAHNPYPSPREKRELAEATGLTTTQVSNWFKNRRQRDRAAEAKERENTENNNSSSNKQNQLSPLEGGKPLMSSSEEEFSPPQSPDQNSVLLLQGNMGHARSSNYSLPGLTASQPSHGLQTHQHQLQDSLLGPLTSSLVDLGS
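Homogeneous AlphaScreen proximity assay pairing GST-Six1 with His-tagged Eya2 (added as 5X mix: 250 nM and 500 nM) in 50 mM Tris pH 8.0, 300 mM NaCl, 1 mM TCEP. Glutathione donor and nickel acceptor beads; 1 h, 37 °C, dark.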
BAZ2B block: qHTS Assay for Inhibitors of BAZ2B; Bromodomain adjacent to zinc finger domain protein 2B (Homo sapiens), Q9UIF8; AlphaScreen BAZ2B-H3K14Ac peptide displacement; Potency, µM (doses to about 114 µM), usual class: inhibitors; 360,000 compounds, 4.4% hits; note: nearly all actives have a fitted effect of over 60% in size
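AlphaScreen displacement of biotin-H3(5-23)K14Ac peptide (50 nM final) from BAZ2B (50 nM final) in PBS pH 7.4, 0.01% Tween-20; complex preformed 30 min RT, then compounds (top 110 uM) 30 min RT, beads 20 min dark.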
Numbers stand for hits; 0 = inactive; ? = inconclusive; - = no result given; ! = repeats disagree; [ ] = another dose, or the depositor's remark. Unless noted, calls come from the whole dose curve; as a rule, active = well fitted inhibition curve with a large enough effect; inconclusive = small, poorly fitted or top-dose-only effect; inactive = no such curve, though single readings can be large or run the other way.

SMILES | JMJD2A Tudor inh | CtBP-E1A blk | G9a block | HP1b binding inh | Six1-Eya2 blk | BAZ2B block
CC(NS(=O)(=O)c1ccc(CCC(=O)N2CCN(C)CC2)cc1)c1ccccc1 (configuration not stated) | 0 | 0 | 0[12.7 µM] | 0 | 0 | 0
CCN1C(=O)C(=C2C=C(C)N(Cc3ccco3)C(C)=C2)C(=O)N(CC)C1=S | 0 | 0 | 0 | 0 | 0 | 0
NC(=O)CSP(=O)(c1ccccc1)c1ccccc1 | 0 | 0 | 12.6µM | 0 | 0 | 0
O=C(CCn1c(=O)oc2ccccc21)N1CCN(C(c2ccccc2)c2ccccc2)CC1 | 0 | 0 | ? | 0 | 0 | 0
O=C(O)C(Cc1cnc[nH]1)NS(=O)(=O)c1ccc(Br)cc1 (configuration not stated) | 10µM | 0 | 40µM | 0 | 0 | 0
NC1C=CC=C(C(=O)O)C1 (configuration not stated) | 0 | 0 | 3.2µM | 0 | 0 | -
S=C(S)N1CCCC1 | 0 | 0 | 0.71µM | 0 | 0 | 0
CCN(CC)c1ccc(/C=C/[N+](=O)[O-])cc1 | ? | 0 | 45µM | 0 | 0 | -
NCC1OC(O[C@@H]2[C@H](O)[C@@H](OC3C(O)C(N)CC(N)C3OC3OC(CO)C(O)C(O)C3N)O[C@@H]2CO)C(N)C(O)C1O (some centres not stated) | - | - | 0[12.7 µM] | - | - | -
Cc1cccc(N2CCN(C(=O)CCCCn3c(=O)[nH]c4ccsc4c3=O)CC2)c1C | 0 | - | 0 | 0 | - | ?
COc1ccccc1NC(=O)Oc1cccc(OC(=O)c2ccccc2)c1 | 0 | - | 70.8µM | 0 | 0 | 0
C[N+](C)(C)CCOC(=O)CBr | 0 | 0 | 25µM! | 0 | 0 | 0
CC1=Nc2ccccc2/C1=C/c1c(O)[nH]c(=O)[nH]c1=O | 0 | 0 | 79µM | 0 | 0 | ?
Cc1nn(-c2ccncc2)c2c1C(=O)CC(C)(C)C2Br (configuration not stated) | 0 | 0 | - | 0 | 0 | -
O=[N+]([O-])c1ccc2c(c1)C(c1ccccc1)=NCCN2 | 0 | 0 | ? | 0 | 0 | 0
[O]=[Cr](=[O])([OH])[O][Cr](=[O])(=[O])[OH] | - | - | 0 | - | - | -
CN[C@@H](CC(C)C)C(=O)N[C@@H]1C(=O)N[C@H](CC(N)=O)C(=O)N[C@@H]2C(=O)N[C@H]3C(=O)N[C@H](C(=O)N[C@H](C(=O)O)c4cc(O)cc(O)c4-c4cc3ccc4O)[C@H](O)c3ccc(c(Cl)c3)Oc3cc2cc(c3O[C@H]2O[C@@H](CO)[C@@H](O)[C@@H](O)[C@@H]2O[C@@H]2C[C@](C)(N)[C@H](O)[C@H](C)O2)Oc2ccc(cc2Cl)[C@@H]1O | - | - | 0[12.7 µM] | - | - | -
NC[C@@H]1O[C@H](O[C@H]2[C@H](O)[C@@H](O[C@H]3[C@H](O)[C@H](N)C[C@H](N)[C@H]3O[C@@H]3O[C@H](CO)[C@@H](O)[C@H](O)[C@@H]3N)O[C@H]2CO)[C@@H](N)[C@H](O)[C@@H]1O | - | - | 0[21.5 µM] | - | - | -
c1ccc(CN2CCC3(CCNCC3)CC2)cc1 | - | - | 0[12.7 µM] | - | - | -
CO/C1=C\C(C)=C\[C@@H](C)[C@@H](O)[C@@H](C)C/C(C)=C/C=C\[C@H](OC)C([C@@H](C)[C@@H](O)[C@H](C)[C@@]2(O)C[C@@H](O)[C@H](C)C(C(C)C)O2)OC1=O (some centres not stated) | - | - | 0[2.33 µM] | - | - | -
COCCNCCOc1ccc(C(C)(C)c2ccccc2)cc1 | 31.6µM | 0 | 11.2µM | ? | 0 | ?
ClC1=CCC2CN(CCN3CCCCC3)CC2C1 (configuration not stated) | 0 | 0 | 79µM | 0 | 0 | 0
Cc1cc(NC(=O)c2cc(-c3cccc(Cl)c3)on2)nn1Cc1ccc(Cl)cc1 | 0 | - | ? | 0 | - | ?
Cc1ccc(C)c(CN2C(=O)c3ccccc3S(=O)(=O)c3ccc(C(=O)N4CCCCCC4)cc32)c1 | 0 | - | 0 | 0 | - | ?
COc1cc2c(cc1OC)C1C(=O)c3ccc4c(c3OC1CO2)CC(C(C)C)O4 (configuration not stated) | 44.7µM | ? | - | 0 | ? | -
CCOC(=O)c1cc(CC)sc1/N=C/C1C(=O)NC(=S)NC1=O | 0 | 0 | 45µM | 0 | 0 | -
Cc1cc(N2C(=O)C3CCCN3C2c2ccccc2)no1 (configuration not stated) | 28µM | 0 | ? | 0 | 0 | ?

Source: PubChem BioAssay
